Compounds with a hit are over-represented: about 2.8% of the library has one in this group of screens.
KDM5B inhibitor – blocks human KDM5B histone demethylase activity | 220,000 compounds, 2.6% hits | Potency, µM (titrated, usually from 57.7 µM), usual class: inhibitors | Q9UGL1 | KDM5B demethylase, FDH-coupled NADH fluorescence (FDH is formaldehyde dehydrogenase); further: nearly all actives have a fitted effect of over 70% in size
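Measured: NADH fluorescence change, 30 min, RT. System: KDM5BΔAP 200 nM final, H3K4me3 peptide, α-KG, Fe(II), ascorbate, NAD⁺ plus FDH, pH 7.5 HEPES. Compounds: titrated, 10 min pre-incubation with enzyme.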
SNCA expr inhib – inhibitors of alpha-synuclein (SNCA) gene expression; HEK-293 SNCA-luciferase knock-in, luminescence, 24 h; Potency, µM (titrated, usually from 57.2 µM), usual class: inhibitors; 140,000 compounds, 0.17% hits; AID 1671194; further: nearly all actives have a fitted effect of over 45% in size
IP6K1 inh – inhibitors of human IP6K1 | Q92551 | IP6K1 kinase, ADP-Glo luminescence, 2 h; active compounds read low | activity change, % (series mostly up to about 58 µM) | 140,000 compounds, 0.81% hits; in the data active means activity change below about -25%
Target sequence (Q92551 whole entry, looked up): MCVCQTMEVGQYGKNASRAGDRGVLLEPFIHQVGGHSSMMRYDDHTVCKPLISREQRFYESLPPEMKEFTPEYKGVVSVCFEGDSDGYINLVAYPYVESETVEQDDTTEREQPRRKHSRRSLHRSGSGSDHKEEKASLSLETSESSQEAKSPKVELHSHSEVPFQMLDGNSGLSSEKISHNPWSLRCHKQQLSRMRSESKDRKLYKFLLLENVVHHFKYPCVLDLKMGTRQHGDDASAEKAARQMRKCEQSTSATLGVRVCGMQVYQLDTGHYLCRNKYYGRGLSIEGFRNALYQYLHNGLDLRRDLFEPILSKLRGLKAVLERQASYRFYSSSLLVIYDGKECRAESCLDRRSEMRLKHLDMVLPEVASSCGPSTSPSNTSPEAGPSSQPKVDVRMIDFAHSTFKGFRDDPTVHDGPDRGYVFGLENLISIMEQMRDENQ
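ADP-Glo luminescence measures ADP made by human IP6K1 during a 2 h RT reaction with ATP/IP6 (mix at 1.3 mM/130 uM); top library doses 57.5 and 19.1 uM final.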
HEK293 viab – counter-screen for SNCA expression inhibitors: cell viability. HEK-293-SNCA-luc viability, GF-AFC fluorescence, 24 h. Potency, µM (doses to about 57.1 µM), usual class: cytotoxic. 150,000 compounds, 0.12% hits. AID 1671193; further: nearly all actives have a fitted effect of over 30% in size
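Cytotoxicity counterscreen: after 24 h compound treatment of genome-edited SNCA-luciferase HEK-293 cells, live-cell protease substrate GF-AFC read by fluorescence after 30 min; activity scaled between DMSO (0%) and medium-only (-100%), curves Hill-fitted.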
Numbers stand for hits; . = inactive; ? = inconclusive; / = no result shown; ! = a repeat was not active; [ ] = another dose, or the depositor's remark. Unless noted, the call rests on the fitted dose curve; in most records, active means well fitted curve in the direction sought with a large enough effect; inconclusive means small, poorly fitted or top-dose-only effect, or another doubt; inactive means no such curve, though single readings can be large; an effect the other way counts as inactive or inconclusive.

SMILES	KDM5B inhibitor	SNCA expr inhib	IP6K1 inh	HEK293 viab
Cc1oc(-c2nc(C#N)c(NCCN(C)C)o2)cc1S(=O)(=O)N(C)Cc1ccccc1	.	/	/	/
COc1ccc(-c2noc(-c3nc(Cc4cccc(F)c4)no3)n2)cc1	28µM	.	.	.
Cc1ccc(-c2nc(C(=O)N3CCN(c4ccccc4C)CC3)no2)cc1	?	.	.	.
Cc1ccc(-n2ncc(C(=O)Nc3ccc4c(c3)OCO4)c2C2CCN(C(=O)OC(C)(C)C)CC2)cc1	?	.	.	.
O=[N+]([O-])c1ccc(-c2nc(-c3ccc(F)cc3)c(-c3ccncc3)[nH]2)cc1	/	.	.	.
CCOc1ccc(C(=O)N2CCCN(c3cc(-c4ccc(Cl)cc4)[nH]n3)CC2)cc1OCC	?	?	.	?
COc1ccc(OCC2(C)COc3ccc(C(=O)NCCN4CCOCC4)cc3N2)cc1 (centres undefined)	35.5µM	.	.	.
CSc1ccc(-c2nc(CN3CCOC(CCO)C3)c(C)o2)cc1 (centres undefined)	16µM	.	.	.
Cc1ccccc1COc1ccc2c(=O)c(-c3ccccc3)coc2c1	.	/	/	/
Cc1cc(C(=O)NC2CC2)c2cc(Br)ccc2n1	.	/	/	/
COc1ccccc1-c1cnn2c1NC(=O)CC2C(=O)Nc1ccc(F)cc1 (centres undefined)	.	/	/	/
COc1cccc(-c2c(C(=O)NCc3ccccc3Cl)nc3sccn23)c1	/	.	.	.
CCOc1ccccc1CN1CCC2(CCN([S+](=O)([O-])c3cccc(C(F)(F)F)c3)CC2)Oc2ccccc21	13µM	.	.	.
CN1CCCC2(C1)CN(Cc1cccnc1)c1ccc(C(=O)Nc3ccc(F)cc3)cc12 (centres undefined)	.	.	.	.
Cc1noc(C)c1-c1cc(-c2cccc(O)c2)cn2cncc12	?	.	.	.
COc1cccc(Cl)c1-c1nccc2c(=O)cc(N(C)C)oc12	.	?	.	.
Cc1cnc(C(=O)N2CCCC(c3nc(C4CCOCC4)no3)C2)cn1 (centres undefined)	32µM	.	.	.
Cn1nccc1-c1ccc2ncn(-c3ccccc3)c(=O)c2n1	32µM	.	.	.
Cn1ccnc1-c1ccc(N2CCCC(CO)(CCOc3ccccc3)C2)nn1 (centres undefined)	32µM	.	.	?
COc1ccccc1C(=O)N1CCCn2nc(C)c(-c3ccccc3N3CCCC3)c21	13µM	.	.	.
Cc1cnc(C)c(-c2cc(O)c3c(c2)CN(C(=O)c2ccncn2)CCO3)n1	25µM	.	.	.
CC(C)c1ccc(S(=O)(=O)c2nnn3c2nc(N2CCCCC2)c2ccccc23)cc1	89.1µM	.	.	.
CCN(CC)C(=O)c1cccc(NS(=O)(=O)c2cccs2)c1	.	/	/	/
CCCc1noc(-c2ccn3c(CNC(=O)c4c(F)cccc4F)nnc3c2)n1	28.2µM	.	.	.
CN(c1ccccc1)c1cc(=O)c2ccnc(-c3cccnc3)c2o1	.	?	.	.
SMILES	KDM5B inhibitor	SNCA expr inhib	IP6K1 inh	HEK293 viab
COCc1c(C(=O)N[C@@H]2CN(c3ncccn3)C[C@H]2CN(C)C)noc1C	28.2µM	.	.	.
COc1ccccc1N1CCN(S(=O)(=O)c2c(C)sc3ncn(CC(=O)Nc4ccccc4F)c(=O)c23)CC1	.	2.51µM	.	.
COc1ccc(CC(=O)N[C@@H]2CN(C)C[C@H]2CN(C)C)cc1	.	.	.	.
Cc1ccc(-c2cn3c(n2)sc2cc(C(=O)NCCCN4CCCCC4)ccc23)cc1	?	?	.	25µM
Cc1nn(CC(=O)N2CCCCC2)c(=O)c2cc3occc3n12	.	.	.	?
COc1cc(-c2onc(C)c2C(=O)NCCc2cccs2)cc(OC)c1OC	22µM	.	.	.
Cc1noc(C)c1-c1cc2cc(CO)oc2c(-c2cccc(OC(C)C)c2)n1	25.1µM	.	.	.
Cc1ccc(Nc2ccnc(N3CCCC(C(=O)NCCc4ccc(F)cc4)C3)n2)cc1 (centres undefined)	/	.	.	.[12.5 µM]
COc1ccc(-c2cc(C(=O)NC3CC3)c3c(C4CCNC4)noc3n2)cc1 (centres undefined)	79.4µM	.	.	.
CN(Cc1cccnc1)c1ccc2ncc(Nc3ccc(C(F)(F)F)cc3)n2n1	25µM	?	.	.
CCCC(=O)Nc1ccc(O)c(-c2nc3cc(C)cc(C)c3o2)c1	.	/	/	/
CCNc1ncc(C(=O)N[C@H](c2cccs2)C2CC(O)C2)cn1 (some centres undefined)	22µM	?	.	.
COc1ccc(CN2C(=O)[C@@H]3C[C@@H](CN3C3CCC3)Oc3ccccc32)cc1	?	.	.	?
Cc1cccc(N(C)C(=O)Cn2c(N3CCc4ccccc4C3)nc(C)cc2=O)c1	?	?	.	11µM

Screening data as filed in PubChem BioAssay.
